PubChem BioAssay (NCATS)
Records with an inconclusive call do not appear. Activity calls are given as the source filed them. The call rests on the fitted dose curve; in most records, active means well fitted inhibition curve with a large enough effect; inconclusive means small, poorly fitted or top-dose-only effect; inactive means no such curve, though single readings can be large or run the other way.

What follows are molecules tested on Zika virus NS2B-NS3 protease (linked construct) (assay: Primary screen NINDS Rhodamine qHTS for Zika virus inhibitors (AID 1347160; further: nearly all actives have a fitted effect of over 55% in size)). Conditions: purified NS2B-NS3 protease, Rhodamine110 substrate fluorescence; series mostly up to 57.1 µM; activity change, negative = inhibition: at the top concentration.
In short: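 Kinetic fluorescence (Ex 480 nm, Em 540 nm) over 15 min with 1.5 microM Rhodamine110 peptide and 25 nM linked protease.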
On the % scale 0 is the no-effect control and ±100 the full control effect.

Q: Which “outcome” value does the source give for `CCN(CC)CCCS(=O)(=O)N[C@H](CCc1ccccc1)c1nc(Cc2ccc(Br)cc2)no1` here?
A: inactive

Q: For `Cc1sc2c(c1C)C(c1ccc(Cl)cc1)=N[C@H](CC(=O)NCCCCNC(=O)COc1cccc3c1C(=O)N([C@H]1CCC(=O)NC1=O)C3=O)c1nnc(C)n1-2`, which “activity change, negative = inhibition” value is on record?
A: -3.88% (inactive)

Q: How did the “activity change, negative = inhibition” value turn out when `CN(C)c1cccc(Oc2cnc(Nc3cccc(O)c3)nc2)c1` was run?
A: 8.97% (inactive)

Q: Which “outcome” value does the source give for `CCC(C(C)O)n1ncn(-c2ccc(N3CCN(c4ccc(OCC5COC(Cn6cncn6)(c6ccc(F)cc6F)C5)cc4)CC3)cc2)c1=O` (stereo not given) here?
A: inactive

Q: For `C[C@@H]1C[C@H](C)CN(CCC(=O)Nc2ccc(Br)cc2)C1`, which “outcome” value is on record?
A: inactive

Q: How did the “activity change, negative = inhibition” value turn out when `CC[C@H](C(=O)Nc1ccccc1N1CCCC1)c1ccccc1` was run?
A: -0.0501% (inactive)

Q: How did the “activity change, negative = inhibition” value turn out when `Cc1nnc(C[C@@H]2C=C(c3ccc(Cl)cc3)c3ccccc3-n3c(C)nnc32)o1` was run?
A: -18.1% (inactive)

Q: With `CC(=O)C1(C)CCC2C3C=C(C)C4=CC(=O)CCC4(C)C3CCC21C` (stereo not given) as the molecule, how does the “activity change, negative = inhibition” value read?
A: -18.3% (inactive)

Q: With `FC(F)(F)c1ccccc1-c1cc(C(F)(F)F)c2nc(C3=NOC4(CCCCC4)C3)[nH]c2c1` as the molecule, how does the “outcome” value read?
A: inactive

Q: For `O=C1COc2nccc(-c3ccccc3F)c2CN1Cc1cc(C(F)(F)F)cc(C(F)(F)F)c1`, which “activity change, negative = inhibition” value is on record?
A: -18.5% (inactive)

Q: `CC(=O)O[C@@]12CO[C@@H]1C[C@H](O)[C@@]1(C)C(=O)[C@H](O)C3=C(C)[C@@H](OC(=O)[C@H](O)[C@@H](NC(=O)OC(C)(C)C)c4ccccc4)C[C@@](O)([C@@H](OC(=O)c4ccccc4)C12)C3(C)C` (stereo not given in full) was tested. Which “outcome” value did it give?
A: inactive [at 33.1 µM]

Q: For `O=C1NC(=O)C(c2cnc3ccccn23)=C1c1cn2c3c(cc(F)cc13)CN(C(=O)N1CCCCC1)CC2`, which “activity change, negative = inhibition” value is on record?
A: -29.6% (inactive)

Q: With `CC(F)(F)CN1CCOc2c(nn(-c3ccccc3Cl)c2-c2ccc(Cl)cc2)C1=O` as the molecule, how does the “activity change, negative = inhibition” value read?
A: -10.1% (inactive)

Q: `COc1cc(OC)c(NC(=O)c2ccc(Cc3cc4c(cc3C)C(C)(C)CCC4(C)C)o2)c(OC)c1` was tested. Which “activity change, negative = inhibition” value did it give?
A: -25.4% (inactive)

Q: `CCCCOc1ccc(S(=O)(=O)n2c(C)nc3ccccc32)cc1` was tested. Which “activity change, negative = inhibition” value did it give?
A: 6.03% [at 33.1 µM] (inactive)

Q: Which “activity change, negative = inhibition” value does the source give for `CC(C)(C)[C@H](NC(=O)c1ccc(N)c(Cl)c1)C(=O)N1CCC[C@H]1C(=O)N[C@H](C#N)CC(=O)O` here?
A: 20.1% (inactive)

Q: `C=C1/C(=C/C=C2\CCC[C@]3(C)[C@@H]([C@@H](C)OCCC(O)(CC)CC)CC[C@@H]23)C[C@@H](O)C[C@@H]1O` was tested. Which “activity change, negative = inhibition” value did it give?
A: -22.2% (inactive)

Q: `Cc1cc(NC(=O)c2cccc(NC(=O)/C=C/CN(C)C)c2)ccc1Nc1nccc(-c2cccnc2)n1` was tested. Which “outcome” value did it give?
A: inactive

Q: With `COc1ccc(C(=O)O[C@H]2C=COC=C3C=C4C(=O)N(C)C(=S)C(=O)N4[C@@H]32)cc1Oc1cc(C=O)ccc1O` as the molecule, how does the “activity change, negative = inhibition” value read?
A: -14.5% [at 33.1 µM] (inactive)

Q: With `O=S(=O)(NCc1ccccn1)c1ccc(Br)c2ccccc12` as the molecule, how does the “activity change, negative = inhibition” value read?
A: 21.6% (inactive)

Q: How did the “activity change, negative = inhibition” value turn out when `C/C=C/[C@@H]1C=C[C@@H]2C[C@H](C)CC[C@H]2[C@]1(C)/C(O)=C1/C(=O)[C@@H](CO)N(C)C1=O` was run?
A: -2.71% [at 33.1 µM] (inactive)

Q: With `NC(=O)N1CCC(CC(=O)N2CCC(C3c4ncc(Br)cc4CCc4cc(Cl)cc(Br)c43)CC2)CC1` (stereo not given) as the molecule, how does the “activity change, negative = inhibition” value read?
A: 11.4% (inactive)

Q: How did the “outcome” value turn out when `C/C=C(/C)C(=O)O[C@H]1C=C(CO)C(=O)[C@H](OC(=O)/C(C)=C/CO)[C@H]1C(C)C` was run?
A: inactive [at 33.1 µM]

Q: Which “activity change, negative = inhibition” value does the source give for `C#CCOc1ccc2c(c1)c(-c1ccc(C(C)C)cc1)nc(=O)n2C(C)C` here?
A: -12.3% (inactive)

Q: Which “activity change, negative = inhibition” value does the source give for `CC(=O)OC1[C@H]2[C@@H](C[C@@H](C)[C@@H]3C=CC(=O)[C@@]13C)OC(=O)[C@@H]2C` (stereo not given in full) here?
A: 9.48% (inactive)

Q: `Cc1nc(N2CCN(C(=O)c3ccco3)CC2)c2c3c(sc2n1)CCCC3` was tested. Which “activity change, negative = inhibition” value did it give?
A: -13.9% (inactive)

Q: How did the “activity change, negative = inhibition” value turn out when `COc1cc2c(cc1OC(C)C)[C@H](c1ccc(Cl)cc1)N(c1ccc(N(C)CC3CCC(N4CCN(C)C(=O)C4)CC3)cc1)C(=O)C2` (stereo not given in full) was run?
A: 16.4% (inactive)

Q: How did the “outcome” value turn out when `Clc1ccc(Nc2nc3ccccc3c3nc(C4CCCCC4)[nH]c23)cc1Cl` was run?
A: inactive

Q: `C/C(=N\N=C(N)N)c1cc(NC(=O)CCCCCCCCC(=O)Nc2cc(/C(C)=N/N=C(N)N)cc(/C(C)=N/N=C(N)N)c2)cc(/C(C)=N/N=C(N)N)c1` was tested. Which “activity change, negative = inhibition” value did it give?
A: -81.1% (inactive)

Q: Which “activity change, negative = inhibition” value does the source give for `C=C1C(=O)OC2/C=C(\C)CC/C=C(\C=O)C(OC)C(OC(=O)C(C)CC)C12` (stereo not given) here?
A: -23.6% [at 33.1 µM] (inactive)

Q: `O=C(C(Cc1cccc(C(F)(F)F)c1)NS(=O)(=O)c1cc(F)c2c(c1)CCNC2)N1CCCC1` (stereo not given) was tested. Which “outcome” value did it give?
A: inactive

Q: For `O=c1[nH]c2cccc(N3CCN(Cc4ccc(-c5ccccc5)cc4)CC3)c2o1`, which “activity change, negative = inhibition” value is on record?
A: -3.84% (inactive)

Q: For `CC(NC(=O)Cc1cc(F)cc(F)c1)C(=O)NC1C(=O)N(C)c2ccccc2-c2ccccc21` (stereo not given), which “activity change, negative = inhibition” value is on record?
A: 109% (inactive)

Q: How did the “activity change, negative = inhibition” value turn out when `Cc1cc(-c2cnc(N)c3c(-c4ccc5scnc5c4)csc23)n(C)n1` was run?
A: -0.913% (inactive)

Q: For `O=C(NCc1cccs1)c1cc2nc(-c3ccco3)cc(C(F)(F)Cl)n2n1`, which “activity change, negative = inhibition” value is on record?
A: -5.25% (inactive)
